PubChem BioAssay
Values joined by “and” are separate entries in the source; they are usually repeats but may differ in a detail not shown here. Equal entries are not always repeated. Active and inactive are the calls of the source. Unless noted, no stated cut-off is given here; in the data, active means inhibition above about 80%; inactive means the rest.

Tests used:
[1] = LFS_MB_P medulloblastoma growth inhibition, cell-based, chromothripsis tumors, cisplatin or BGB combos (AID 1671449); conditions: LFS_MB_P medulloblastoma cells;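 further: cells exposed for 96 hours; 0% = vehicle DMSO and 100% = killing by high DMSO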
[2] = HDN33 neuroblastoma growth inhibition, cell-based, chromothripsis tumors, cisplatin or BGB combos (AID 1671450); conditions: HDN33 neuroblastoma cells, stronger effect = higher value;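 further: cells exposed to compound for four days; 0% = vehicle DMSO and 100% = cell killing by high DMSO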
[3] = ICB984 medulloblastoma cell growth inhibition, synergistic combos for chromothripsis tumors, cisplatin or BGB combos (AID 1671451; call rule not given here;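 further: cells exposed for 96 hours before readout; 0% = vehicle DMSO and 100% = killing by high DMSO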); conditions: ICB984 medulloblastoma cells, drug combinations, stronger effect = higher value
[4] = LFS_MB_1R medulloblastoma cell growth inhibition, synergistic combos for chromothripsis tumors, cisplatin or BGB combos (AID 1671452); conditions: LFS_MB_1R medulloblastoma cells, stronger effect = higher value;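 further: cells exposed for 96 hours before readout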
[5] = HTB85 osteosarcoma cell growth inhibition, synergistic combos for chromothripsis tumors, BGB or cisplatin IC20 combos (AID 1671453); conditions: HTB85 osteosarcoma cells, drug combinations, stronger effect = higher value;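 further: cells exposed for 96 hours before readout; 0% = vehicle DMSO and 100% = high DMSO killing control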
[6] = CRL2098 osteosarcoma cell growth inhibition, synergistic combos for chromothripsis tumors, BGB or cisplatin IC20 combos (AID 1671454); conditions: CRL2098 osteosarcoma cells, drug combinations, stronger effect = higher value;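 further: cells exposed for 96 h before readout; 0% = vehicle DMSO and 100% = killing by high DMSO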
[7] = HD-MB03 medulloblastoma cell growth inhibition, synergistic combos for chromothripsis tumors, BGB or cisplatin IC20 combos (AID 1671455; in the data active means inhibition above about 83%;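 further: 0% = vehicle DMSO and 100% = high DMSO as cytotoxic control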); conditions: HD-MB03 medulloblastoma cells, stronger effect = higher value
[8] = UWB1.289 ovarian carcinoma cell growth inhibition, synergistic combos for chromothripsis tumors, BGB or cisplatin combos (AID 1671456); conditions: UWB1.289 ovarian carcinoma cells, stronger effect = higher value;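 further: cells exposed to compound for four days; 0% = vehicle DMSO and 100% = killing by high DMSO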
[9] = LFS_MB_2R medulloblastoma cell growth inhibition, synergistic combos for chromothripsis tumors, cisplatin combos (AID 1671457); conditions: LFS_MB_2R medulloblastoma cells, stronger effect = higher value;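 further: cells exposed to compound for four days before readout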
[10] = MDA-MB-436 breast carcinoma cell growth inhibition, synergistic combos for chromothripsis tumors, BGB or cisplatin combos (AID 1671458; call rule not given here;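 further: cells exposed for 96 hours; 0% = vehicle DMSO and 100% = killing by high DMSO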); conditions: MDA-MB-436 breast carcinoma growth inhibition, drug combinations, stronger effect = higher value
[11] = UWB1.289_BRCA1 ovarian cancer growth, cell-based, BGB or cisplatin combinations (AID 1671459); conditions: UWB1.289 BRCA1 ovarian carcinoma, drug combinations, stronger effect = higher value
[12] = human astrocyte viability loss, single and combined drugs, cytotoxicity control for chromothriptic childhood tumor combination screen, cell-based, BGB or cisplatin IC20 combos (AID 1671460); conditions: Human astrocytes, drug combinations, stronger effect = higher value;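 further: cells exposed to compounds for 96 hours before viability readout; 0% = vehicle and 100% = killing control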
[13] = growth inhibition of BT084 medulloblastoma cells, cell-based, ICGC_MB145, cisplatin and BGB IC40 combos (AID 1671461); conditions: drug combinations, stronger effect = higher value;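 further: cells exposed to drugs for 96 hours; 0% = vehicle DMSO and 100% = high DMSO full killing control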
[14] = growth inhibition of RCMB18 medulloblastoma cells, cell-based, cisplatin and BGB IC40 combos (AID 1671462); conditions: stronger effect = higher value;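 further: cells exposed to compound for four days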
[15] = growth inhibition of CRL1545 osteosarcoma cells, cell-based, cisplatin and BGB IC20 combos (AID 1671464); conditions: stronger effect = higher value;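 further: cells exposed to compound for 96 hours before readout; 0% = vehicle DMSO and 100% = high DMSO killing control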
[16] = measured here: combination with BGB IC40, at 0.05 µM
[17] = measured here: with BGB IC20 combination, at 0.5 µM
[18] = measured here: with cisplatin IC20 combination, at 0.5 µM
[19] = measured here: combination with cisplatin, at 0.5 µM
[20] = measured here: combination with cisplatin, at 5 µM

Q: Which inhibition ([1]; at 0.5 µM, stronger effect = higher value) does the source give for `O=c1[nH]c(=S)[nH]c(/N=C/c2ccccc2)c1N=Cc1ccccc1` here?
A: 10.8% (inactive) and -1.11% (inactive)

Q: What about the inhibition ([1]; measured here: combination with BGB IC20, at 0.005 µM) of the same molecule?
A: 7.44% and 1.3%

Q: And the inhibition ([1]; measured here: combination with BGB IC40, at 0.005 µM)?
A: -16.5% and -26.2%

Q: What about the inhibition [1, 16] of the same molecule?
A: 0.419% and 2.63%

Q: And the inhibition ([1]; measured here: combination with cisplatin, at 0.5 µM, stronger effect = higher value)?
A: 24.4% and -35.7%

Q: What about the inhibition ([1]; measured here: combination with cisplatin, at 5 µM, stronger effect = higher value) of the same molecule?
A: -12.6% and -19.3%

Q: And the inhibition ([2]; BGB combo, at 5 µM)?
A: -34% and -42.2%

Q: And the inhibition ([2]; at 0.5 µM)?
A: -32.1% (inactive) and -19.5% (inactive)

Q: What about the inhibition ([2]; cisplatin combo, at 5 µM) of the same molecule?
A: -21.4% and -48.2%

Q: And the inhibition [2, 17]?
A: -30.4% and -16.3%

Q: What about the inhibition [2, 18] of the same molecule?
A: -42.2% and -15.7%

Q: What about the inhibition ([2]; single agent, at 5 µM) of the same molecule?
A: -37.4% and -37%

Q: And the inhibition ([3]; BGB IC20 combo, at 0.005 µM)?
A: 1.63% and -15.3%

Q: And the inhibition ([3]; BGB IC40 combo, at 0.005 µM)?
A: -50.4% and 4.14%

Q: And the inhibition ([3]; BGB IC40 combo, at 0.05 µM)?
A: -19.4% and -32.8%

Q: And the inhibition ([3]; at 0.5 µM)?
A: -11.2% (inactive) and -6.96% (inactive)

Q: And the inhibition ([3]; cisplatin combo, at 0.05 µM)?
A: -22.8% and -39.7%

Q: And the inhibition ([3]; cisplatin combo, at 0.5 µM)?
A: -24.4% and 3.72%

Q: What about the inhibition ([3]; cisplatin combo, at 5 µM) of the same molecule?
A: -19.7% and -8.53%

Q: And the inhibition ([3]; measured here: 5 uM single agent, at 5 µM)?
A: -28.4% and -9.24%

Q: And the inhibition ([4]; at 0.5 µM)?
A: -24.3% (inactive) and -5.83% (inactive)

Q: And the inhibition [4, 16]?
A: -16.1% and -5.8%

Q: And the inhibition [4, 19]?
A: -52.1% and -29.6%

Q: What about the inhibition [4, 20] of the same molecule?
A: -67.9% and -16.8%

Q: And the inhibition ([5]; at 0.5 µM)?
A: -24.2% (inactive) and -31.7% (inactive)

Q: And the inhibition ([5]; measured here: with BGB IC20, at 0.5 µM)?
A: -36.7% and -29.2%

Q: And the inhibition ([5]; measured here: with BGB IC20, at 5 µM)?
A: -72.3% and -10.6%

Q: What about the inhibition ([5]; measured here: with cisplatin IC20, at 0.5 µM) of the same molecule?
A: -17.7% and -30.3%

Q: And the inhibition ([5]; measured here: with cisplatin IC20, at 5 µM)?
A: -46.1% and -5.16%

Q: What about the inhibition ([5]; single agent, at 5 µM) of the same molecule?
A: -26.4% and -23.9%

Q: What about the inhibition ([6]; at 0.5 µM) of the same molecule?
A: -71.1% (inactive) and -62.3% (inactive)

Q: What about the inhibition ([6]; measured here: combination with BGB at IC20, at 0.5 µM) of the same molecule?
A: -91.5% and -60.8%

Q: What about the inhibition ([6]; measured here: combination with cisplatin at IC20, at 0.5 µM) of the same molecule?
A: -66.2% and -85.1%

Q: What about the inhibition ([7]; at 0.5 µM) of the same molecule?
A: -16.3% (inactive) and -12.6% (inactive)

Q: What about the inhibition ([7]; measured here: combo with BGB at IC20, at 0.5 µM) of the same molecule?
A: -14.6% and -13.1%

Q: What about the inhibition ([7]; measured here: combo with cisplatin at IC20, at 0.5 µM) of the same molecule?
A: -24.1% and -18.2%

Q: What about the inhibition ([8]; at 0.5 µM) of the same molecule?
A: -10.1% (inactive) and -11.6% (inactive)

Q: What about the inhibition ([8]; measured here: inhibition with BGB combination, at 0.05 µM) of the same molecule?
A: -8.71% and -6.64%

Q: And the inhibition ([8]; measured here: inhibition with cisplatin combination, at 0.05 µM)?
A: -18.2% and -17.6%

Q: And the inhibition ([9]; at 0.5 µM)?
A: -2.17% (inactive) and -7.03% (inactive)

Q: What about the inhibition [9, 19] of the same molecule?
A: 4.09% and -15.4%

Q: What about the inhibition [9, 20] of the same molecule?
A: -75.4% and -34.5%

Q: And the inhibition ([10]; at 0.5 µM)?
A: -13.4% (inactive) and -8.5% (inactive)

Q: And the inhibition ([10]; measured here: BGB combination, at 0.5 µM)?
A: -4.77% and -3.51%

Q: And the inhibition ([10]; measured here: BGB combination, at 5 µM)?
A: -0.125% and 9.68%

Q: And the inhibition ([10]; measured here: cisplatin combination, at 0.5 µM)?
A: -26% and -20.1%

Q: What about the inhibition ([10]; measured here: cisplatin combination, at 5 µM) of the same molecule?
A: -13.5% and -24.6%

Q: And the inhibition ([11]; BGB combination, concentration series, at 5 µM)?
A: -20.1% and -21%

Q: What about the inhibition ([11]; at 0.5 µM) of the same molecule?
A: -11.1% (inactive) and -17.6% (inactive)

Q: What about the inhibition ([11]; cisplatin combination, concentration series, at 5 µM) of the same molecule?
A: -0.543% and -15.8%

Q: And the inhibition ([12]; at 0.5 µM)?
A: -14.7% (inactive) and -11.3% (inactive)

Q: And the inhibition ([12]; measured here: combo with BGB IC20, at 0.5 µM)?
A: -6.75% and -6.18%

Q: And the inhibition ([12]; measured here: combo with cisplatin IC20, at 0.5 µM)?
A: -39.7% and -17.5%

Q: And the inhibition ([13]; at 0.5 µM)?
A: -0.252% (inactive) and 5.93% (inactive)

Q: What about the inhibition ([13]; cisplatin combination, at 0.5 µM) of the same molecule?
A: -5.14% and -7.54%

Q: What about the inhibition ([13]; cisplatin combination, at 5 µM) of the same molecule?
A: -2.96% and -198%

Q: What about the inhibition ([13]; measured here: BGB IC40 combination 0.05 uM, at 0.05 µM) of the same molecule?
A: 11.6% and -6.05%

Q: What about the inhibition ([13]; single agent, at 5 µM) of the same molecule?
A: -8.91% and -10.5%

Q: And the inhibition ([14]; at 0.5 µM)?
A: -27.2% (inactive) and -2.36% (inactive)

Q: And the inhibition ([14]; cisplatin combo, at 5 µM)?
A: -73.6% and -65.6%

Q: And the inhibition ([14]; measured here: BGB IC40 combination, at 0.05 µM)?
A: -4.14% and 6.35%

Q: What about the inhibition [14, 19] of the same molecule?
A: -76.9% and 2.66%

Q: What about the inhibition ([14]; single agent, at 5 µM) of the same molecule?
A: -10.2% and -0.506%

Q: What about the inhibition ([15]; at 0.5 µM) of the same molecule?
A: -63.6% (inactive) and -4.77% (inactive)

Q: And the inhibition [15, 17]?
A: -46.4% and -22.1%

Q: What about the inhibition [15, 18] of the same molecule?
A: -76% and 2.34%

Q: What about the inhibition ([15]; single agent, at 0.05 µM) of the same molecule?
A: -68.7% and -41.2%

Q: And the inhibition ([15]; single agent, at 5 µM)?
A: -27.1% and -36.4%
